Compounds without any hit were thinned out: in the full panel of roughly 79,000, 15% have a hit. Unmarked numbers belong to inactive results. Active and inactive are the calls of the source. Rule as the data show it: active = growth inhibition above about 70%; inactive = the rest.

The nature of the experiment: NCI Yeast Anticancer Drug Screen. Data for the bub3 strain (AID 167). The following applies: S. cerevisiae bub3 mutant strain, at 5.0 µM (retest, dose inferred, filed as 0.5), stronger effect = higher value. An outline of the steps:
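Inhibition values come from growth of compound-treated mutant yeast normalised to vehicle-treated controls.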
Consider `Cc1ccccc1N1C(=O)C(=O)c2cccc(C)c21`, for which the growth inhibition was 2%.
Regarding `Nc1n[nH]c(=O)c2cccnc12`, the growth inhibition is 1%.
As for `CCCCNCCCNCCCNC(=O)c1csc(-c2csc(CCNC(=O)C(NC(=O)C(C)C(O)C(C)NC(=O)C(NC(=O)c3nc(C(CC(N)=O)NCC(N)C(N)=O)nc(N)c3C)C(OC3OC(CO)C(O)C(O)C3OC3OC(CO)C(O)C(OC(N)=O)C3O)c3cnc[nH]3)C(C)O)n2)n1` (stereo not given), the figure is 97% (active).
Under `c1ccc(-c2ccc(-c3cnc(-c4ccc(-c5ccccc5)cc4)o3)cc2)cc1` stands 8%; under `CN(C)C=Nc1ccc2nonc2c1`, 15%.
As for `COC(=O)C(CCC(=O)Cc1ccccc1)N1C(=O)c2ccccc2C1=O` (stereo not given), the figure is 8%.
Regarding `O=S(=O)(Nc1ccccc1)c1ccccc1CC(O)(c1ccccc1)c1ccccc1`, the growth inhibition is 40%.
For the compound `O=C1OC(=O)C2C=CC=CC12` (stereo not given), the growth inhibition is -3%.
Under `CCOC(=O)N/N=C/c1ccc([N+](=O)[O-])o1` stands 17%; under `CN=C(N)N/N=C(\C)c1ccc2c(ccc3ccccc32)c1`, 33%.
Consider `O=C(C(/C=N/C(=S)NCc1ccccc1)=C(/O)c1ccccc1)c1ccccc1`, for which the growth inhibition is 2%.
Consider `Cc1nc(Nc2ccc(Cl)cc2)sc1C(=O)Nc1cccc2c(=O)[nH][nH]c(=O)c12`, for which the growth inhibition is 11%.
With `Cc1c2ccccc2c(C)c2c1cc(F)c1ccccc12`, the growth inhibition was 21%.
Under `CC1=C(C(=O)Nc2ccccc2)C(c2cc(Cl)cc(Cl)c2)C(C(=O)Nc2ccccc2)=C(C)N1` stands -11%; under `O=[N+]([O-])/C(Br)=C\c1ccc([N+](=O)[O-])cc1`, 40%.

The values are drawn from PubChem BioAssay (NCI).
